The list is not random: actives were taken first. Their share in the collection is about 2.6%.
LT uptake inh: qHTS Assay for Anthrax Lethal Toxin Internalization | Cells, anthrax lethal toxin internalization, FRET ratio (460/530) | Potency, µM (titrated, usually from 40 µM), without a hit: at the top dose activity change, negative = inhibition, hits mostly inhibitors | 70,000 compounds, 0.67% hits | AID 912, 2007; further: on the % scale 0 is the no-effect control and ±100 the full control effect; nearly all actives have a fitted effect of over 50% in size
Prx2 Sm inh: Schistosoma Mansoni Peroxiredoxins (Prx2) | S. mansoni Prx2 activity coupled to TGR/GSH (TGR is thioredoxin glutathione reductase), NADPH fluorescence loss, qHTS | Potency, µM | 65,000 compounds, 0.07% hits | Schistosoma mansoni peroxiredoxin 2 (Prx2)
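Prx2 inhibition was measured as reduced NADPH consumption when electrons flowed from NADPH through TGR and glutathione to Prx2 and H2O2. Plates were read kinetically over 8 min; enzyme reagents were held at 4 deg C during dispensing.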
AmpC inh no det: Promiscuous and Specific Inhibitors of AmpC Beta-Lactamase (assay without detergent); P00811; AmpC nitrocefin hydrolysis, absorbance 480 nm, no detergent; Potency, µM (series often up to 28.7 µM), for the others: at the top dose activity change, negative = inhibition; 71,000 compounds, 1.8% hits; AID 585, 2007; further: % of control where 0% means no effect
Target sequence (P00811 whole entry, looked up): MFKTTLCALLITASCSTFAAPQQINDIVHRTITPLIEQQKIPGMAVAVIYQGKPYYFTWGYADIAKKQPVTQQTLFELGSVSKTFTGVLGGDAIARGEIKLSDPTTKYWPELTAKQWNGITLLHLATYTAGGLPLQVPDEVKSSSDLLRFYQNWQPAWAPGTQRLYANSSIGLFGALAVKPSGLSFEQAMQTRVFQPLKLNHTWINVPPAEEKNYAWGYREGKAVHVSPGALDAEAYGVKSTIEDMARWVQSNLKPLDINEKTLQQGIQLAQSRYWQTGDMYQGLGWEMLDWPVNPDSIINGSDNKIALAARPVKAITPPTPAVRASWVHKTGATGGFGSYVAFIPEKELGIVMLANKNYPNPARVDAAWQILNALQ
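AmpC, 20 mM phosphate pH 7.0; 15 min cpd preinc, RT; start with nitrocefin (800 uM stock); A480 kinetic read, 20 s intervals, 4 min. No-enzyme wells = negative control.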
AmpC det inh: Promiscuous and Specific Inhibitors of AmpC Beta-Lactamase (assay with detergent) | P00811 | purified AmpC, nitrocefin hydrolysis with detergent | Potency, µM (top dose mostly 28.7 µM), for inactives: at the top dose activity change, negative = inhibition | 71,000 compounds, 0.09% hits; active means well fitted curve in the direction sought with a large enough effect; inconclusive means small, poorly fitted or top-dose-only effect; further: on the % scale 0 is the no-effect control and ±100 the full control effect
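E. coli AmpC (5.3 nM) in 20 mM phosphate pH 7.0 with 0.01% Triton X-100, preincubated 15 min RT with compound; nitrocefin (2 uL of 800 uM stock) hydrolysis followed by 480 nm absorbance every 20 s over 4 min.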
* hit, by the source's call; ? = inconclusive; . = not tested or not shown; [ ] = remark or other dose. Unless noted, the call rests on the fitted dose curve. Potency means the concentration at half of the fitted maximal effect.

SMILES	LT uptake inh	Prx2 Sm inh	AmpC inh no det	AmpC det inh
C/C(CCN1CCCc2nc(C)c(C)cc21)=N\O[C@@H](C)CN1CCCc2nc(C)c(C)cc21	8%[0.32 µM]	.	.	.
Cc1ccc(S(=O)(=O)Cc2ccc(C(=O)N3CCN(Cc4ccccc4)CC3)o2)cc1	-19%	>57	100%	13%
COc1ccc(/C=C/N(CCc2ccc(OC)c(OC)c2)C(C)=O)cc1	-5%[8 µM]	.	.	.
Cc1ccc(C2CC(c3cccc(Cl)c3)n3nc(N)nc3N2)cc1 (configuration not stated)	-10%	>57	71%	9%
CCOC(=O)C1Cn2c(nc3c(c2=O)C(C)(C)Cc2ccccc2-3)S1 (configuration not stated)	10µM*	.	85%	10%
COc1ccccc1OCCn1cc(C(=O)c2ccco2)c2ccccc21	10µM*	>57	6%	6%
NC(=S)NCCC[C@@H](N)C(=O)O	6%	>57	-5%	-3%
CCN(CC)c1ccc(C(=O)Nc2cccc(F)c2)cc1	10µM*	>57	-21%	3%
C[C@@H]1CCC/C=C\[C@H]2C[C@H](O)C[C@@H]2[C@H](O)/C=C\C(=O)O1	?	>57	7%	-4%
CCOC(=O)N1CCC(NC(=O)CN2C(=O)CCSc3ccccc32)CC1	4%	>57	4µM*[single pt active]	11%
CCCCN(C)S(=O)(=O)c1ccc(C(=O)Nc2nnc(-c3cccs3)o2)cc1	-4%	>57	16µM*	-1%
COc1ccc(Nc2ncnc3c2cnn3-c2ccccc2)cc1OC	?	>57	25%	6%
Nc1cccc(-c2nc3ccc(N)cc3s2)c1	?	>57	4%	-3%
CC[C@@H]1CN2CC[C@@H]1C[C@H]2[C@@H](O)c1ccnc2ccc(OC)cc12	?	>57	-9%	-2%
Cc1ccccc1S(=O)(=O)Cc1ccc(C(=O)N2CCN(c3cccc(C)c3C)CC2)o1	?	>57	85%	-3%
CCCCn1c2c(c3ccccc31)CCc1nonc1-2	?	>57	4µM*[single pt active]	26%
O=C(c1ccco1)N1CCC[C@@]2(CCN(c3cccc(-c4ccccc4)c3)C2)C1	?	>57	80%	-3%
CN(C)c1ccc(-c2ccc3ncnc(N(C)Cc4ccco4)c3c2)cc1	10µM*	>57	38%	-2%
COc1ccc(-c2[nH]ncc2-c2cnn(-c3ccccc3)c2)c(O)c1	13µM*	>57	-16%	9%
N=C(N)SCCc1ccc(OCc2ccc([N+](=O)[O-])cc2)cc1	-19%	>57	16µM*	-7%
CC(C)C[C@H](NP(=O)(O)O[C@@H]1O[C@@H](C)[C@@H](O)[C@@H](O)[C@H]1O)C(=O)N[C@@H](Cc1c[nH]c2ccccc12)C(=O)O	-15%	>57	7%	-1%
Cn1c(C(=O)N2CCN(c3ccc(F)cc3)CC2)cc2c(=O)n(C)c3ccccc3c21	-2%	>57	10%	10%
Cc1ccc(C2(c3ccc(C)c(O)c3C)CCN(C)CC2)c(C)c1O	-3%[8 µM]	>57	-1%[5.75 µM]	-4%[5.75 µM]
O=C1C2=C(Nc3cc([N+](=O)[O-])ccc3N2)O[C@@H]1c1c[nH]c2ccc(COc3ccccc3)cc12	-14%[8 µM]	>57	5%[5.75 µM]	-6%[5.75 µM]
CS(=O)(=O)c1sc2nc(-c3cccs3)cc(-c3ccccc3)c2c1N	?	>57	10µM*[single pt active]	-4%
SMILES	LT uptake inh	Prx2 Sm inh	AmpC inh no det	AmpC det inh
CCCCN1C(=O)C(O)(CC(=O)c2ccco2)c2cc(Br)ccc21 (configuration not stated)	?	>57	2.5µM*[single pt active]	12%
CO[C@@H]1/C=C\O[C@]2(C)Oc3c(C)c(O)c4c(O)c(c(/C=N\N5CCN(C)CC5)c(O)c4c3C2=O)NC(=O)/C(C)=C\C=C/[C@H](C)[C@H](O)[C@H](C)[C@H](O)[C@H](C)[C@H](OC(C)=O)[C@@H]1C	-9%	>57	114%	-1%
Cn1cc(C(=O)c2ccccc2)c2ccccc21	-23%	>57	4µM*[single pt active]	10%
CCOC(=O)c1cc(-c2ccccc2)n(CC(=O)O)c1C	1%	>57	-5%	-5%
O=C(NC1CCCC1)C1CCCN(S(=O)(=O)c2cccc3cccnc23)C1 (configuration not stated)	-14%	>57	3.2µM*[single pt active]	14%
COc1ccc(Br)cc1CNC(=O)C1CCCN(S(C)(=O)=O)C1 (configuration not stated)	10µM*	>57	-10%	-2%
Cc1ccc(-c2nnc(SCC(=O)Nc3ccc4c(c3)OCCO4)n2N)cc1	-3%	>57	-6%	10%
CCOc1cccc(-c2nnc3sc(COc4ccc(C)cc4)nn23)c1	-13%	>57	16%	1%
Cc1ncc([N+](=O)[O-])n1CCN=[N+]=[N-]	3%[8 µM]	>57	4%[5.75 µM]	-5%[5.75 µM]
C=C1C/C(=C\C)C(=O)O[C@@H]2CCN3CC=C(COC(=O)[C@]1(C)O)[C@H]23	.	>57	-5%	-3%
CCOC(=O)C1CCCN(c2c(NCCc3ccc(S(N)(=O)=O)cc3)c(=O)c2=O)C1 (configuration not stated)	0%	>57	4µM*[single pt active]	13%
CC(C)C(NS(=O)(=O)c1ccc2c(c1)oc(=O)n2C)C(=O)N1CCN(c2ccccc2F)CC1 (configuration not stated)	?	>57	4µM*[single pt active]	15%
CCOc1ccc(N(CC(=O)N2CC=C(c3ccccc3)CC2)S(=O)(=O)c2c(C)noc2C)cc1	?	>57	4µM*[single pt active]	11%
COc1ccc(NC(=O)CSc2nnc(Cn3c(=O)sc4ccccc43)n2C)cc1	-5%	>57	?	10%
Cc1ccc(/C(C#N)=C\c2cn(C)c3ccccc23)cc1	7.9µM*	>57	-10%	-9%
CCC(C)Sc1nnc(Cc2cc(=O)[nH]c(=O)[nH]2)n1-c1ccc(OC)cc1 (configuration not stated)	-12%	>57	3.2µM*[single pt active]	13%
O=C(Cc1cc(=O)[nH]c(=O)[nH]1)NCC1CCCO1 (configuration not stated)	4µM*	>57	71%	9%
Cc1cnc(CNc2ccnc(-c3cccc(NS(C)(=O)=O)c3)n2)cn1	-2%	>57	-8%	8%
O=C(O)Cn1c(=O)oc2cc(S(=O)(=O)NC3CCCCC3)ccc21	-3%	>57	2.5µM*[single pt active]	11%
CCOc1ccc(Cn2nnc(C(=O)Nc3cc(C)cc(C)c3)c2N)cc1	?	>57	4µM*[single pt active]	9%
COc1cccc(C2CC(c3ccc(C)cc3)n3nc(N)nc3N2)c1 (configuration not stated)	6%	>57	4µM*[single pt active]	12%
COc1ccc(-c2noc(-c3ccc(Br)o3)n2)cc1OC	?	>57	9%	-2%
CCCc1cc(C(=O)Nc2sc3c(c2C#N)CCC3)no1	?	>57	4µM*[single pt active]	10%
CCCN1CCN(C(=O)C2CCN(S(=O)(=O)c3ccc4c(c3)oc(=O)n4C)CC2)CC1	?	>57	4µM*[single pt active]	11%
